Experimental data published in PubChem BioAssay AID1159580 (chemical genetic matrix, 2015).
In all, about 5,500 compounds went through this assay and about 2,000 (36%) were called active. Not shown: some 18% with an inconclusive outcome. No stated cut-off is given here; in the data, active means normalized growth mostly below about 0.91 (no sharp cut-off); inconclusive means no clear call, values can overlap the other calls; inactive means mostly above about 0.92. This is one part of the list.

Assay: chemical genetic growth profiling, strain panel (AID 1159580);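 further: tested at 20 µM; growth read once vehicle control cultures reached saturation at 30 °C; 1 = growth at the plate median or of vehicle wells; lower values mean less growth of the strain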
Conditions: S. cerevisiae deletion strains, growth OD

Measured: normalized growth

NC(=NCCC[C@H](N)C(=O)O)N[N+](=O)[O-]
inactive: locus YAL013W, strain DEP1, hits give low values 0.99 | locus YAL021C, strain ccr4, hits give low values 1.02 | locus YAL026C, strain drs2, hits give low values 1.03 | locus YAL030W, strain snc1, hits give low values 1.02 | locus YBL061C, strain skt5, hits give low values 1.02 | locus YBR009C, strain hhf1, hits give low values 1.02 | locus YBR021W, strain FUR4, hits give low values 0.992 | locus YBR023C, strain chs3, hits give low values 1.02 | locus YBR171W, strain sec66, hits give low values 1.03 | locus YBR229C, strain ROT2, hits give low values 1 | locus YBR231C, strain swc5, hits give low values 1.02 | locus YBR279W, strain paf1, hits give low values 1.02 | locus YCL011C, strain gbp2, hits give low values 1.03 | locus YCL016C, strain dcc1, hits give low values 1.02 | locus YCL029C, strain bik1, hits give low values 0.994 | locus YCL069W, strain vba3, hits give low values 1.01 | locus YCR088W, strain abp1, hits give low values 1.03 | locus YDL005C, strain med2, hits give low values 1.03 | locus YDL035C, strain GPR1, hits give low values 1 | locus YDL040C, strain nat1, hits give low values 1.02 | locus YDL074C, strain BRE1, hits give low values 0.978 | locus YDL101C, strain DUN1, hits give low values 1 | locus YDL134C, strain PPH21, hits give low values 1.01 | locus YDL185W, strain tfp1, hits give low values 1.01 | locus YDL192W, strain arf1, hits give low values 1.01 | locus YDR001C, strain nth1, hits give low values 1.01 | locus YDR069C, strain doa4, hits give low values 1.03 | locus YDR101C, strain arx1, hits give low values 0.946 | locus YDR137W, strain rgp1, hits give low values 1.05 | locus YDR150W, strain NUM1, hits give low values 0.992 | locus YDR159W, strain sac3, hits give low values 0.991 | locus YDR162C, strain NBP2, hits give low values 1.02 | locus YDR195W, strain ref2 1.04 | locus YDR297W, strain sur2, hits give low values 1.02 | locus YDR318W, strain mcm21, hits give low values 1.01 | locus YDR334W, strain swr1, hits give low values 1.02 | locus YDR335W, strain msn5, hits give low values 1.03 | locus YDR388W, hits give low values 1.02 | locus YDR392W, strain spt3, hits give low values 1.03 | locus YDR502C, strain sam2, hits give low values 1.01 | locus YEL003W, strain gim4, hits give low values 1.02 | locus YEL037C, strain rad23, hits give low values 1.03 | locus YEL061C, strain CIN8 (second series), hits give low values 1.01 | locus YEL061C, strain CIN8, hits give low values 0.983 | locus YER015W, strain faa2, hits give low values 1.03 | locus YER016W, strain bim1, hits give low values 1.01 | locus YER110C, hits give low values 1.01 | locus YER111C, strain swi4, hits give low values 1.04 | locus YER155C, strain BEM2 (second series), hits give low values 1.06 | locus YER155C, strain BEM2, hits give low values 1 | locus YER167W, strain BCK2, hits give low values 0.998 | locus YFR010W, strain ubp6, hits give low values 1.03 | locus YGL078C, strain dbp3, hits give low values 1 | locus YGL086W, strain mad1, hits give low values 0.982 | locus YGL167C, strain pmr1, hits give low values 1.02 | locus YGL173C, strain kem1, hits give low values 1.02 | locus YGL227W, strain vid30, hits give low values 1.01 | locus YGL240W, strain doc1, hits give low values 1.04 | locus YGL248W, strain PDE1, hits give low values 1 | locus YGL253W, strain hxk2, hits give low values 1.02 | locus YGR078C, strain PAC10, hits give low values 0.972 | locus YGR135W, strain pre9, hits give low values 1.06 | locus YGR229C, strain SMI1, hits give low values 1.01 | locus YGR252W, strain gcn5, hits give low values 1.07 | locus YHR013C, strain ard1, hits give low values 1.05 | locus YHR027C, strain rpn1, hits give low values 1.02 | locus YHR030C, strain SLT2, hits give low values 0.994 | locus YHR079C, strain IRE1 (second series), hits give low values 1.01 | locus YHR094C, strain hxt1, hits give low values 1.01 | locus YHR129C, strain ARP1, hits give low values 1.01 | locus YHR142W, strain chs7, hits give low values 1.05 | locus YHR200W, strain rpn10, hits give low values 0.996 | locus YIL066C, strain RNR3, hits give low values 1.01 | locus YIL073C, strain SPO22, hits give low values 1.05 | locus YIL125W, strain kgd1, hits give low values 0.999 | locus YIR030C, strain dcg1, hits give low values 1.01 | locus YJL092W, strain hpr5, hits give low values 1.02 | locus YJL095W, strain BCK1 (second series), hits give low values 1.03 | locus YJL095W, strain BCK1, hits give low values 1 | locus YJL115W, strain asf1, hits give low values 1.04 | locus YJL129C, strain trk1, hits give low values 1.05 | locus YJL134W, strain LCB3, hits give low values 1 | locus YJL154C, strain vps35, hits give low values 1.02 | locus YJL164C, strain tpk1, hits give low values 1.02 | locus YJL166W, strain qcr8, hits give low values 1.03 | locus YJL168C, strain set2, hits give low values 0.999
